In PubChem BioAssay (EPA / NIEHS):
Activity calls are given as the source filed them. The calls were made as follows: active = hit-call score of the fitted dose curve at least 0.9, where 1 is the maximum; inactive = score below 0.9.

read-out: ABC Transporter (ABCB11), ABCB11 (gene 8647); experiment: LTEA_HepaRG_ABCB11: Life Technologies and Expression Analysis (LTEA) Assay for ABC Transporter (ABCB11) using HepaRG (AID 2283463); details: mRNA level, 48 h; actives raise or lower the signal
Protocol: LTEA_HepaRG is a cell based, multiplexed-readout assay that uses HepaRG, a human liver cell line, with measurements taken at 48 hours after chemical dosing on a 96-well plate.LTEA_HepaRG_ABCB11 is one of 102 assay component(s) measured in the LTEA HepaRG cell culture assay. It is a marker of Steatosis/NR mediated transport.Data from the assay component LTEA_HepaRG_ABCB11 was analyzed into 1 endpoint. This assay endpoint, LTEA_HepaRG_ABCB11, was analyzed with bidirectional fitting relative to DMSO as the negative control and baseline of activity. Using a type of inducible reporter, measures of mRNA induction for gain or loss-of-signal activity can be used to understand regulation of transcription factor activity. To generalize the intended target to other relatable targets, this assay endpoint is annotated to the transporter intended target family, where the subfamily is ABC transporter.
A total of 1060 chemcials from the ToxCast library were tested in eight-point concentration-response experiments. Cell culture and cytotoxicity assays were conducted at Thermo Fisher Scientific's Custom Services facility (Madison, WI). A single lot of human HepaRG cells (Thermo Fisher Scientific, Frederick, MD) was used for the cell culture experiments. 96-well format collagen type I coated plates of human HepaRG cells were prepared using established methods. Briefly, cryopreserved HepaRG cells were thawed, plated at a density of approximately 100,000 cells/well in HepaRG Thaw, Plate, and General Purpose media (HPRG770, Thermo Fisher Scientific), and incubated for 48 hours. 0.5% DMSO was selected as vehicle control to balance the requisite need of DMSO in HepaRG cultures to maintain differentiation (for example, baseline metabolism, proportions of hepatocytes vs. cholangiocytes), while enabling further hepatic receptor pathway activation (for example, PXR and CAR) in response to chemical exposure. 48 hours after plating, the culture medium was replaced with HepaRG Serum-Free Incudtion Media. Cells were exposed to each test chemical in duplicate and maintained in CO2 incubators for another 48 hours. Chemical plates were thawed to room temperature and 200x concentrations of treatment groups were prepared. 8-point conentration-reponse curves were made with the highest exposure at 100 uM, followed by half-log dilutions, all in 0.5% DMSO. Each test plate contained variouse controls, induction positive controls (1mM phenobarbital), cytotoxicity positive controls ([…] aflatoxin B1), vehicle controls (0.5% DMSO), and total lysis controls (0.5% DMSO). Cell morphology images were taken using an Essen IncuCyte FLR automated microscope, with six 96-well plates imaged in about 24 minutes. Images were captured and exported and JPEG files. Spent culture media was transfered to black-well plates for the LDH assay, and remaining media was sorted at -80 C for later use. Cells were treated with RLT buffer and frozen until shipped for gene expression analysis. Total RNA was isolated from the cell suspension in 75 uL of Buffer RLT (Qiagen, Germantown, MD 20874) by Quintiles/Expression Analysis (Durham, NC) using a custom isolation procedure. Total RNA from each plate well was transferred to a preamplification plate. Fluidigm's 96.96 Dynamic ArrayTM (Fluidigm, Amsterdam, the Netherlands) technology was used for gene expression analyses by quantitative reverse transcription polymerase chain reaction (qRT-PCR, performed by Quintiles/Expression Analysis, Durham, NC)89. Standard TaqManTM Assays (Applied Biosystems/ThermoFisher Scientific, Foster City, CA) were used to assess the expression of 93 genes selected based on their selectivity and sensitivity to important hepatic receptors known to be modulated by environmental chemicals; importance in human hepatocyte functionality; and hepatotoxicity. […]

Structure (SMILES)	outcome	AC50
Clc1ccc(Cl)cc1	inactive	
O=S(=O)(O)C(F)(F)C(F)(F)C(F)(F)C(F)(F)C(F)(F)C(F)(F)F	inactive	
CCC(C)(CC)c1cc(NC(=O)c2c(OC)cccc2OC)on1		83 µM (active)
Cc1cccc(C)c1N	inactive	
Cc1ccccc1CO[C@@H]1C[C@@]2(C(C)C)CC[C@]1(C)O2	inactive	
Cc1ccccc1[N+](=O)[O-]	inactive	
NS(=O)(=O)C(F)(F)C(F)(F)C(F)(F)C(F)(F)C(F)(F)C(F)(F)C(F)(F)C(F)(F)F		7.12 µM (active)
CC(C)C(=O)OCC(C)(C)C(OC(=O)C(C)C)C(C)C (stereo not given)	inactive	
COS(=O)(=O)OC	inactive	
Cc1cc(O)ccc1Cl	inactive	
C=CC(=O)NCNC(=O)C=C		50 µM (active)
CCOP(=S)(OCC)SCSC(C)(C)C		18.6 µM (active)
C1CC2OC2CC1C1CO1 (stereo not given)	inactive	
CCCCCCCCCC[N+](C)(C)CCCCCCCCCC		15.8 µM (active)
C[C@]12CCC(=O)C=C1CC[C@@H]1[C@@H]2CC[C@]2(C)C(=O)CC[C@@H]12		2.67 µM (active)
Clc1ccc(C(Cl)(Cl)Cl)cc1	inactive	
Oc1c(Cl)c(Cl)c(Cl)c(Cl)c1Cl		3.29 µM (active)
Cc1cccc([N+](=O)[O-])c1	inactive	
C=CC(N)=O	inactive	
CCOC(=O)C(O)(c1ccc(Cl)cc1)c1ccc(Cl)cc1		38.9 µM (active)

Structure (SMILES)	outcome	AC50
O=C(NC(=O)c1c(F)cccc1F)Nc1cc(Cl)c(OC(F)(F)C(F)F)c(Cl)c1		50 µM (active)
CCC(=O)O[C@H]1CC[C@H]2[C@@H]3CCC4=CC(=O)CC[C@]4(C)[C@H]3CC[C@]12C		9.78 µM (active)
CCCCCCCCOC(=O)c1ccccc1C(=O)OCCCCCCCC	inactive	
CCC(C)c1cc([N+](=O)[O-])cc([N+](=O)[O-])c1O (stereo not given)		1.29 µM (active)
Cc1ccc(O)c(C)c1	inactive	
ClC1=C(Cl)[C@]2(Cl)[C@@H]3[C@@H](Cl)[C@H]4O[C@H]4[C@@H]3C1(Cl)C2(Cl)Cl	inactive	
CCC(C)(c1ccc(O)cc1)c1ccc(O)cc1		88.1 µM (active)
O=C(O)C(F)(F)C(F)(F)C(F)(F)C(F)(F)C(F)(F)C(F)(F)C(F)(F)C(F)(F)C(F)(F)F		61 µM (active)
CC(C)(c1ccccc1)c1ccc(O)cc1		76.1 µM (active)
CCNc1nc(NC(C)C)nc(SC)n1		50 µM (active)
Cc1cc(-c2ccc(N)c(C)c2)ccc1N		22.4 µM (active)
Oc1ccc(Cl)cc1Cl	inactive	
COc1ccc(O)c(C(C)(C)C)c1	inactive	
CC(c1ccc(O)cc1)(c1ccc(O)cc1)c1ccc(O)cc1		20.8 µM (active)
O=NN(c1ccccc1)c1ccccc1	inactive	
CCCCCCCCCc1ccc(O)cc1	inactive	
C[C@]12CCC(=O)C=C1CC[C@@H]1[C@@H]2CC[C@@]2(C)[C@H]1CC[C@]2(C)O		0.647 µM (active)
Cc1ccccc1O	inactive	
ClC1=C(Cl)[C@]2(Cl)[C@@H]3[C@@H]4C[C@@H]([C@H]5O[C@@H]45)[C@@H]3[C@@]1(Cl)C2(Cl)Cl	inactive	
ClC(Cl)=C(c1ccc(Cl)cc1)c1ccc(Cl)cc1	inactive	
